This is an account of results in PubChem BioAssay (Tox21).

Inconclusive results are not listed. Values without a mark were called inactive. Activity calls are given as the source filed them. Unless noted, the call rests on the fitted dose curve; in most records, active means well fitted curve in the direction sought with a large enough effect in the repeat runs; inconclusive means weak or mixed curves; inactive means no such curve, though single readings can be large; an effect the other way counts as inactive or inconclusive.

A short description of test [1]: qHTS assay to identify small molecule agonists of the RXR signaling pathway - cell viability counter screen (AID 1159529). Further: series mostly up to about 77 µM; nearly all actives have a fitted effect of over 50% in size. In outline:
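RXR-alpha-UAS-bla HEK 293T cells in medium with 2% charcoal-stripped FBS were pre-incubated 5 hr, then compound-treated 16 hr at 37 C. Viability was read by CellTiter-Glo luminescence in the same wells as the beta-lactamase assay, with tetraoctyl ammonium bromide as positive control.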

Test [2] is described as follows: qHTS assay to identify small molecule antagonists of the retinoid acid receptor (RAR) signaling pathway - cell viability counter screen (AID 1159551). Further: nearly all actives have a fitted effect of over 35% in size. The method, boiled down:
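Measured by luminescent ATP detection, viability reflects C3RL4 cells treated 6 h at 37 C with test chemicals in the presence of 1 uM (final) retinol.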

Test [3] in a line: qHTS assay to identify small molecule antagonists of the retinoic acid receptor (RAR) signaling pathway (AID 1159552; further: nearly all actives have a fitted effect of over 50% in size). The method, boiled down: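 Retinol signaling pathway inhibitors screened in C3RL4 RARE-luciferase reporter cells seeded overnight at 37 C, then compounds added with 1 uM (final) retinol as pathway substrate. After 6 hr at 37 C, luciferase luminescence read after 30 min at room temperature.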
(In general: Quantitative high-throughput screening tests each substance at several concentrations.)

A short description of test [4]: qHTS assay to identify small molecule antagonists of the estrogen related receptor (ERR) signaling pathway from Tox21 library - cell viability counter screen (AID 1224834). Further: nearly all actives have a fitted effect of over 30% in size. Further: potency means the concentration at half of the fitted maximal effect. The method, boiled down: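 Seeded ERR cells were rested 6 h at 37 C/5% CO2 before compounds, positive and negative controls or DMSO were added. Incubation continued for 17.5 h, and viability was then quantified by CellTiter-Fluor fluorescence.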

Test [5] concerns the target Nuclear receptor subfamily 1 group I member 3 (Homo sapiens) (UniProt Q14994). The experiment in a line: qHTS assay to identify small molecule antagonists of the constitutive androstane receptor (CAR) signaling pathway (AID 1224838).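 Further: HepG2 cells stably expressing hCAR with CYP2B6 luciferase reporter stimulated by CITCO; nearly all actives have a fitted effect of over 40% in size.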 Further: potency means the concentration at half of the fitted maximal effect. In outline:
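Human hepatoma HepG2 cells expressing hCAR and a CYP2B6 promoter (2.2 kb) luciferase construct; compound titration (15 points) with 50 nM CITCO final, 24 h at 37 C/5% CO2; luminescence via ONE-Glo after 30 min at room temperature.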

For test [6] the target is unchanged. The experiment in a line: qHTS assay to identify small molecule agonists of the constitutive androstane receptor (CAR) signaling pathway (AID 1224839). Further: nearly all actives have a fitted effect of over 15% in size. Further: potency means the concentration at half of the fitted maximal effect. In outline: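 HepG2 cells stably co-transfected with hCAR and a CYP2B6-2.2kb luciferase reporter; compounds at 15 concentrations with 0.75 uM PK11195 present. After 24 hr at 37 C, luciferase read by ONE-Glo luminescence.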

In test [7] the target is Thyrotropin receptor (Homo sapiens) (UniProt P16473). The test is described as follows: qHTS assay to identify small molecule agonists of the thyroid stimulating hormone receptor (TSHR) signaling pathway (AID 1224843; calls by dose curve; further: nearly all actives have a fitted effect of over 45% in size; further: potency means the concentration at half of the fitted maximal effect). The method, boiled down:
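Agonist-mode screen: TSHR HEK293 cells received test chemicals for half an hour at room temperature, then HTRF cAMP detection reagents for one hour prior to fluorescence measurement. Each chemical ran as a 15-concentration series, triplicated.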

Test [8] in a line: qHTS assay to identify small molecule agonists of the retinoic acid receptor (RAR) signaling pathway (AID 1159553). Further: potency means the concentration at half of the fitted maximal effect. In outline:
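6 hr compound exposure (DMSO vehicle) of overnight-plated C3RL4 RARE-luc cells at 37 C; luminescence quantified after 30 min RT with luciferase reagent.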

In test [9] the target is Luciferin 4-monooxygenase (Photinus pyralis) (UniProt P08659). The test is described as follows: qHTS assay to identify small molecule inhibitors of firefly luciferase (AID 1224835). Further: nearly all actives have a fitted effect of over 25% in size. Further: potency means the concentration at half of the fitted maximal effect. The method, boiled down:
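Biochemical qHTS: compounds run as interplate titrations against purified firefly enzyme, with D-luciferin and ATP each at its KM concentration. Light output recorded by CCD imaging.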

Test [10] is described as follows: qHTS assay to identify small molecule agonists of the constitutive androstane receptor (CAR) signaling pathway - cell viability counter screen (AID 1224836). Further: series mostly up to about 92 µM; nearly all actives have a fitted effect of over 45% in size. In outline:
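HepG2 cells stably carrying hCAR and a CYP2B6-2.2kb reporter; 15-concentration compounds plus PK11195 (final 0.75 uM), 23 hr at 37 C/5% CO2. Viability read by CellTiter-Fluor fluorescence.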

A short description of test [11]: qHTS assay to identify small molecule agonists of the estrogen related receptor signaling pathway with the pleiotropic PPARgamma coactivator (PGC) from Tox21 10K library (AID 1224842). Further: nearly all actives have a fitted effect of over 15% in size. Further: potency means the concentration at half of the fitted maximal effect. In outline:
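PGC/ERR reporter cell line, 2,000 cells per well, incubated 6 h at 37 C before 23 nL compound in DMSO was added. After 18 h at 37 C, One-Glo luminescence read following 30 min at room temperature.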

Test [12] in a line: qHTS assay to identify small molecule antagonists of the constitutive androstane receptor (CAR) signaling pathway - cell viability counter screen (AID 1224837). Further: series mostly up to about 92 µM; nearly all actives have a fitted effect of over 45% in size. The method, boiled down:
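To flag cytotoxic false antagonists, HepG2 hCAR/CYP2B6-2.2kb cells were treated 23 hr with 15-concentration compound series and 50 nM CITCO at 37 C/5% CO2; CellTiter-Fluor fluorescence was the measured end point.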

Test [13] is described as follows: qHTS assay to identify small molecule antagonists of the estrogen related receptor signaling pathway with the pleiotropic PPARgamma coactivator (PGC) from Tox21 10K library - cell viability counter screen (AID 1224840; active means well fitted cell-killing curve with a large enough effect in the repeat runs, not every such curve was filed as active; further: nearly all actives have a fitted effect of over 40% in size). In outline: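 Seeded PGC/ERR cells (2,000/well, 6 h, 37 C/5% CO2) get compound by pin tool; 17.5 h incubation at 37 C; CellTiter-Fluor added, 30 min, fluorescence measured.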

The nature of test [14]: qHTS assay to identify small molecule antagonists of the estrogen related receptor signaling pathway with the pleiotropic PPARgamma coactivator (PGC) from Tox21 10K library (AID 1224841; call rule not given here; further: series mostly up to about 92 µM; actives are mostly falling curves and most rising ones were filed inactive; nearly all actives have a fitted effect of over 50% in size). In outline:
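Test chemicals dissolved in DMSO were applied to pre-incubated (6 h) PGC/ERR cells at 2,000 cells/well for an 18 h, 37 C treatment; reporter luminescence was then read using One-Glo.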

Test [15] can be described thus: qHTS assay to identify small molecule antagonists of the estrogen related receptor (ERR) signaling pathway - cell viability counter screen (AID 1224818). Further: series mostly up to about 46 µM. The method, boiled down: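 Compounds dissolved in DMSO were applied to ERR cells seeded at 2,000 per well 6 h earlier. Cell viability followed 17.5 h later via 30-min CellTiter-Fluor fluorescence.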
Test [16] can be described thus: qHTS assay to identify small molecule antagonists of the estrogen related receptor signaling pathway with the pleiotropic PPARgamma coactivator (PGC) cell viability counter screen (AID 1224822; further: series mostly up to about 46 µM). The method, boiled down:
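Counter screen for cell viability: PGC/ERR cells, 6 h pre-incubation after plating, 17.5 h compound exposure at 37 C, fluorescence from CellTiter-Fluor after 30 min.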

Chain of Thyrotropin receptor (Homo sapiens) (P16473 whole entry, looked up): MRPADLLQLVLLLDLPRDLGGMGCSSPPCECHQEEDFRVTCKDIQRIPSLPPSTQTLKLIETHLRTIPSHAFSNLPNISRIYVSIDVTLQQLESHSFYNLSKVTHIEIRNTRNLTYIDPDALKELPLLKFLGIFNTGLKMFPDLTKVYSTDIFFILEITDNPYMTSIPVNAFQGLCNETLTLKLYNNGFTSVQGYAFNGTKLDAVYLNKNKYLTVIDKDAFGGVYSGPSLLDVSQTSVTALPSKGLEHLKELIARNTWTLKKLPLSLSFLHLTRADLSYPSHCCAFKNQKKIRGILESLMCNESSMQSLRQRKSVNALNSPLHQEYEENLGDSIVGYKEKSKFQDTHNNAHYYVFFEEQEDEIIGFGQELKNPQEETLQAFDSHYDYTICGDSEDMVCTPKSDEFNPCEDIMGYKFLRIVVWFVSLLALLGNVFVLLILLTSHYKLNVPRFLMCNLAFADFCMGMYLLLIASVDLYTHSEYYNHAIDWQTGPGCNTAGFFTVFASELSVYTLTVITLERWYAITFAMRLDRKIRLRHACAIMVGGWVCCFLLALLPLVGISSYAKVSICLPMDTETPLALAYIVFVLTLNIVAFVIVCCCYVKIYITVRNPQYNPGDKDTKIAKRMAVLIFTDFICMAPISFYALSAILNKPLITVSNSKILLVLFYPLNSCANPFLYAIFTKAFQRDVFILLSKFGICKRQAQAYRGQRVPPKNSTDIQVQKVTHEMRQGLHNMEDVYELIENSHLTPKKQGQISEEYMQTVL
Chain of Luciferin 4-monooxygenase (Photinus pyralis) (P08659 whole entry, looked up): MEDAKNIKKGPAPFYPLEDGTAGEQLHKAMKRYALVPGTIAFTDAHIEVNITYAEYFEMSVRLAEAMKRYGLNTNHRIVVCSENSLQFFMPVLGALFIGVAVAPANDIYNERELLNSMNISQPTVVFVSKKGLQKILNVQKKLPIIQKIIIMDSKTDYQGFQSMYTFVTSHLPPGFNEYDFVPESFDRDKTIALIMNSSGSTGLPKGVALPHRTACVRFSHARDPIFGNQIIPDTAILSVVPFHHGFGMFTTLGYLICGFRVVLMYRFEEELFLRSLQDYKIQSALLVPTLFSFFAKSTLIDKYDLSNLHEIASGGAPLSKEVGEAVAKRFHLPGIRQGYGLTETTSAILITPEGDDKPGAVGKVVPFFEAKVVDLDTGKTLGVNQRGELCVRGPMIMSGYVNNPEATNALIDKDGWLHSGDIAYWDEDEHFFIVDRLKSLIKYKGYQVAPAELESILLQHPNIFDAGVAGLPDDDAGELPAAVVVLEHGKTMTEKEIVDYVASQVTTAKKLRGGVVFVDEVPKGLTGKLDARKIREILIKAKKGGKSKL
Chain of Nuclear receptor subfamily 1 group I member 3 (Homo sapiens) (Q14994 whole entry, looked up): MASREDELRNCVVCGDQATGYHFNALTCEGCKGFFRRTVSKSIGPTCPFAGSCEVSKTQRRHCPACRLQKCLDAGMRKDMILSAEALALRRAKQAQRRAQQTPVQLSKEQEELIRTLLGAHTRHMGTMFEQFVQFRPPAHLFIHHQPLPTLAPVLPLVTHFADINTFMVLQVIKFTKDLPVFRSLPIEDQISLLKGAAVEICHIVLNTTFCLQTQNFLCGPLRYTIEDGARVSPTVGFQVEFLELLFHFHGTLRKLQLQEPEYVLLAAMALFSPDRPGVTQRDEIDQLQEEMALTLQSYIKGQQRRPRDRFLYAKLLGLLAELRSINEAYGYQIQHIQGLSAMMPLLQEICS

`Cc1ccc(N=Nc2c(O)c(C(=O)O)cc3ccccc23)c(S(=O)(=O)O)c1`: the Potency result in [1], in test [2], in [3], in test [5], in test [6] and in test [7] was “inactive” throughout. In addition, in test [4], the Potency was 21 µM (active).

Regarding `CC(C)CC(=O)C1C(=O)c2ccccc2C1=O`, the Potency result in test [1], in [2], in test [8], in test [9], in test [10] and in test [5] was “inactive” each time. In addition, in [11], the Potency result is “inactive”. For the same compound, the Potency in [4] was 38.6 µM (active).

In the case of `O=C(Cl)c1cc(C(=O)Cl)cc(C(=O)Cl)c1`, the Potency result in [1], in [2], in test [3], in test [4], in [10] and in [12] was “inactive” each time. The Potency entry in [13] and in test [7] was “inactive” in each case.

As to `NC(=O)C(c1ccccc1)(c1ccccc1)[C@@H]1CCN(CCc2ccc3c(c2)CCO3)C1`, the Potency entry in [1], in test [2], in test [8], in test [4], in test [9] and in [10] was “inactive” each time. The Potency result in test [12], in test [13] and in test [11] was “inactive” each time.

With `CN(C)c1ccc(CCO)cc1`, the Potency entry in test [1], in test [2], in [8], in test [4], in test [9] and in [10] was “inactive” each time. Moreover, the Potency entry in test [12], in [13] and in test [7] was “inactive” each time. Also, the Potency in test [5] is 27.1 µM (active).

For `CCC(C)c1cc(C(C)(C)C)c(O)c(C(C)(C)C)c1` (centres undefined), the Potency entry in test [1], in [2], in [8], in [4], in test [9] and in test [10] was “inactive” in each case. The Potency result in test [12], in test [13] and in test [7] was “inactive” throughout.

For the compound `COc1ccc(C(=O)c2ccc(OC)cc2O)c(O)c1`, the Potency entry in test [1], in test [2], in test [3], in test [10], in [12] and in test [5] was “inactive” each time. Moreover, the Potency result in test [13] and in test [7] was “inactive” throughout. The Potency in [9] was 28.5 µM (active); in test [6], 9.76 µM (active); in test [11], 4.89 µM (active).

With `O=C(O)C(S)C(S)C(=O)O` (centres undefined), the Potency result in test [1], in test [2], in [8], in test [4], in test [10] and in [12] was “inactive” each time. Moreover, the Potency result in [5], in test [6], in test [13] and in test [7] was “inactive” throughout.

On to `C=C(C)C(=O)OCC`, for which the Potency result in [1], in [2], in test [8], in test [4], in test [9] and in test [10] was “inactive” in each case. In addition, the Potency entry in [12], in test [13], in test [14], in [11] and in test [7] was “inactive” in each case.

As to `Nc1c(CC(=O)O)cccc1C(=O)c1ccc(Br)cc1`, the Potency entry in [1], in [2], in test [8], in test [4], in [9] and in test [10] was “inactive” each time. For the same compound, the Potency result in test [12] and in test [13] was “inactive” each time.

Take `Cc1ccccc1S(=O)(=O)O`: the Potency result in test [1], in test [2], in test [8], in test [4], in test [9] and in [10] was “inactive” each time. The Potency entry in [12], in test [13] and in test [7] was “inactive” each time.

For the compound `C=C1[C@H]2CC[C@@H]3[C@H]2C(C)(C)CCC[C@]13C`, the Potency entry in [1], in [2], in test [8], in test [4], in [9] and in [10] was “inactive” in each case. Also, the Potency result in test [12], in test [5] and in [13] was “inactive” each time.

Turning to `CC(C)(C)Cl`, the Potency entry in [1], in test [2], in test [8], in test [4], in test [9] and in test [10] was “inactive” each time. In addition, the Potency result in test [12], in test [5], in [13] and in test [7] was “inactive” throughout.

On to `C/C=C(/C(=C/C)c1ccc(OC(C)=O)cc1)c1ccc(OC(C)=O)cc1`, for which the Potency result in test [1], in test [2], in test [8], in test [4], in [9] and in test [10] was “inactive” each time. Also, the Potency entry in [12], in [13] and in test [7] was “inactive” in each case.

As for `COC(C)(C)CCO`, the Potency result in test [1], in [2], in test [8], in test [4], in [9] and in test [10] was “inactive” each time. The Potency entry in test [12], in test [5], in test [6], in test [13], in test [14] and in test [11] was “inactive” throughout. In [7], the Potency result was “inactive”.

`O=C1C(O)=C(O)C(=O)C(O)=C1O`: the Potency result in [1], in test [2], in test [8], in test [4], in test [9] and in test [10] was “inactive” in each case. Also, the Potency result in test [12], in test [5], in [6], in test [13] and in test [7] was “inactive” each time.

Turning to `COc1cc(Cl)c(OC)cc1N`, the Potency entry in [1], in [2], in test [8], in test [4], in [9] and in test [10] was “inactive” throughout. Also, the Potency entry in [12] and in test [13] was “inactive” in each case.

For the compound `CC[N+](C)(CC)CCOC(=O)C(O)(c1ccccc1)C1CCCCC1` (centres undefined), the Potency entry in test [1], in [2], in test [8], in [4], in [9] and in test [10] was “inactive” each time. Moreover, the Potency result in test [12], in test [13] and in test [11] was “inactive” in each case.

For the compound `CCOC(=O)C1=C[C@]2(CC)CCCN3CCc4c(n1c1ccccc41)[C@@H]32`, the Potency result in test [1], in test [2], in test [8], in [9], in [10] and in [12] was “inactive” in each case. For the same compound, the Potency entry in test [5] and in test [13] was “inactive” each time. The outcome in test [15] and in test [16] was inactive. The Potency in test [7] was 18.8 µM (active).

Consider `O=C(OCCc1ccccc1)c1ccccc1`, for which the Potency result in test [1], in test [2], in test [4], in test [10], in test [12] and in [5] was “inactive” each time. Moreover, the Potency entry in test [6], in test [13] and in test [7] was “inactive” throughout. Also, the results for the Potency in test [8] and in test [9] were 0.386 µM (active) and 1 µM (active), respectively.

Consider `Cc1cc(C(=O)O)ccc1[N+](=O)[O-]`, for which the Potency entry in test [1], in [2], in [8], in [4], in test [9] and in [10] was “inactive” throughout. For the same compound, the Potency entry in [12] and in test [13] was “inactive” each time.

In the case of `C[N+](C)(C)CCOC(=O)CCC(=O)OCC[N+](C)(C)C`, the Potency result in test [1], in [2], in test [8], in test [4], in test [9] and in test [10] was “inactive” in each case. For the same compound, the Potency result in test [12] and in [13] was “inactive” each time. Moreover, the outcome in test [15] and in test [16] was inactive.
